Source: PubChem (National Center for Advancing Translational Sciences (NCATS))
Sampled rows, rich in hits. Any-hit rate of the full collection: about 9.4%.
Pf growth 96h: inhibits malaria parasite growth, 96 h; P. falciparum luciferase reporter growth, 96 h; Potency, µM (top dose mostly 28.7 µM), for inactives: at the highest dose activity change, negative = inhibition, usual class: inhibitors; actives 6.9% (n = 320,000); also: % is scaled to controls: 0 for no effect and ±100 for the full control effect
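Readout is luminescence from an integrated firefly luciferase in P. falciparum. Red cells, 2% hematocrit and 0.05% parasitemia final, were cultured with compound through two parasite generations (96 hours) at 37 C, 5% CO2.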
AMA1-RON2 inh: disrupts binding of P. falciparum AMA1 to RON2; Potency, µM (doses to about 58.2 µM), for inactives: at the highest dose activity change, negative = inhibition, usual class: inhibitors; AlphaScreen AMA1-biotinylated RON2 peptide binding; actives 0.2% (n = 360,000);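 also: 0% = vehicle wells and -100% = peptide control; nearly all actives have a fitted effect of over 45% in size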
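AMA1 (3D7) with his tag at 25 nM final met compounds first, then biotinylated RON2 peptide at 25 nM; detection used donor plus acceptor beads, 10 µg/mL apiece, read by AlphaScreen after 30 min at room temperature.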
Pf growth 48h: P. falciparum growth inhibition at 48 hours (one generation); P. falciparum luciferase growth in erythrocytes, 48 h; Potency, µM (series often up to 28.7 µM), inactives show at the highest dose activity change, negative = inhibition, actives largely listed as inhibitors; actives 5.9% (n = 310,000); AID 504832; also: % is scaled to controls: 0 for no effect and ±100 for the full control effect
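A one-generation exposure of luciferase-tagged malaria parasites in RPMI 1640/Albumax erythrocyte culture, 37 C and 5% CO2. Inhibition is inferred from decreased luminescence after adding detection reagent.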
SARS PLP yeast: SARS-CoV PLP inhibition in yeast; S. cerevisiae expressing SARS-CoV PLpro, growth rescue; Potency, µM (highest dose often 32.9 µM), inactives show at the highest dose activity, positive = growth rescue, usual class: activators; actives 0.19% (n = 330,000); AID 485353; calls by dose curve; also: 0% is about no effect; nearly all actives have a fitted effect of over 55% in size
* = called active by the depositor; ? = inconclusive; . = no result given; [ ] = dose if it differs, or a comment. Unless noted, calls follow the shape of the dose curve; as a rule, active = well fitted curve in the direction sought with a large enough effect; inconclusive = small, poorly fitted or top-dose-only effect, or another doubt; inactive = no such curve, though single readings can be large; an effect the other way counts as inactive or inconclusive. Potency is read from the fitted curve at half-maximal effect.

SMILES	Pf growth 96h	AMA1-RON2 inh	Pf growth 48h	SARS PLP yeast
Nc1nc(CN2CCCCC2)cs1	?	13%	-18%	7%
Cc1ccc2c(c1)c1c3n2CCN(CC#N)C3CCC1 (centres undefined)	?	18%	?	0%
CCc1nc2ccccc2nc1N1CCN(S(=O)(=O)c2ccccc2)CC1	15µM*	-11%	?	-1%
COc1ccc([N+](=O)[O-])cc1-n1cnnn1	1.5µM*	10%	12%	-1%
CC(=O)c1c(C(C)=O)c(C)n(NC(=O)c2cccnc2)c1C	-30%	1%	4%	6%
Cc1cccc(NC(=O)Cn2cc(C=O)c3ccccc32)c1	17%	12%	?	2%
C=CCOc1c(Br)cc(CNn2c(C)n[nH]c2=S)cc1OCC	15%	84%	33%	0%
Cc1nn(-c2ccccc2)c(N)c1-c1ccccc1	240%	-8%	92%	2%
O=C(NC1CCCCCCC1)NC1CCCCC1	162%	0%	120%	5%
CC(C)NC(=S)N/N=C1\CCCCC1C1CCCCC1 (centres undefined)	3.3µM*	-7%	.	-19%
CCCN(CCC)S(=O)(=O)c1ccc(C(=O)Nc2nnc(COC)o2)cc1	-1%	40%	15µM*	26%
Cc1ccc2c(CC(=O)OCC(=O)Nc3ccc(Cl)cn3)coc2c1	25%	-16%	1%	-18%
O=C(C[n+]1cc(-c2ccc(F)cc2)n2c1CCC2)c1cccs1	?	1%	8.3µM*	-2%
CCOc1ccc(CCN2C(=O)C(=O)N([C@@H](CC(C)C)CN3CCC[C@@H]3CN3C(=O)C(=O)NC[C@@H]3CC(C)C)C[C@@H]2Cc2ccccc2)cc1	.	-4%	.	.
Cc1ccc(C(=O)Nc2cc(Cl)ccc2-n2cncn2)o1	14%	11%	3%	-2%
COC(=O)CC1Oc2ccc(C)cc2NC1=O (centres undefined)	9.3µM*	12%	.	1%
O=C(Nc1cccc2nsnc12)c1ccc(-c2ccc(Br)cc2)o1	22%	7%	39%	-7%
CCc1cccc2c(C(=O)CSc3nncn3-c3ccccc3OC)c[nH]c12	0%	23%	?	13µM*
O=[N+]([O-])c1ccc(/C=N/NC(=S)Nc2ccccc2)o1	-14%	25%	5%	-94%
COc1cc(N)c(Cl)cc1C(=O)OCC(=O)NC1CCCC1	0%	-5%	25%	-1%
COc1ccc2cc(CN(CC3CCCO3)C(=S)Nc3ccccc3)c(=O)[nH]c2c1 (centres undefined)	?	-18%	9.3µM*	0%
CS/C(=N\S(=O)(=O)c1cccs1)Nc1ccc(F)cc1	54%	-11%	11%	7%
O=C(c1ccccc1Cc1ccccc1)N1CCN(S(=O)(=O)c2ccccc2F)CC1	13µM*	-20%	12µM*	0%
CNC(=O)c1c(NC(=O)C(C)C)sc2c1CCC2	-9%	4%	2.3µM*	-1%
C(=N\N1CCN(Cc2ccccc2)CC1)/c1ccc(-c2ccccc2)cc1	19%	22%	-5%	-1%
SMILES	Pf growth 96h	AMA1-RON2 inh	Pf growth 48h	SARS PLP yeast
CCOc1ccc2[nH]c3c(N4CCN(C(=O)c5ccco5)CC4)ncnc3c2c1	12µM*	-4%	?	0%
Nc1nc2ncc(CNc3ccc(C(=O)NC(CCC(=O)O)C(=O)O)cc3)nc2c(=O)[nH]1 (centres undefined)	2%	.	-1%	.
CCOC(=O)N1CCN(S(=O)(=O)c2ccc(OC)c(Br)c2)CC1	?	5%	-14%	-3%
CCOC(=O)c1cn(CC)c2cc(N3CCSCC3)c(F)cc2c1=O	-2%	1%	0.93µM*	1%
CCOC(=O)c1c(NC(=O)CSc2nc3ccc(C)cc3[nH]2)sc2c1CC(C)(C)NC2(C)C	4.7µM*	-6%	4.7µM*	-7%
Cc1ccc(S(=O)(=O)Cn2nnnc2C(C)N2CCN(C(=O)c3ccco3)CC2)cc1 (centres undefined)	5.2µM*	1%	10µM*	4%
CCC(C)NC(=O)CCn1c(-c2ccccc2)cc(C(C)=O)c1C (centres undefined)	?	-2%	7%	4%
COC(=O)c1ccc(CSc2ncnc3c2nnn3-c2ccc(OC)cc2)o1	9.3µM*	22%	0%	-1%
CCN1CCN(c2ccc(S(=O)(=O)N3CCOCC3)cc2NC(=O)COc2ccc(F)cc2Cl)CC1	4.7µM*	-6%	?	20%
CN(C1CCCCC1)S(=O)(=O)c1ccc2c(c1)c(=O)c(C(=O)NCCN1CCCC1)cn2C	?	14%	.	-3%
O[C@@H]1[C@@H](O)C=C2CCN3Cc4cc5c(cc4[C@H]1C23)OCO5 (some centres undefined)	0.29µM*	5%	0.33µM*	.
Cc1ccc(NC(=O)c2ccc(OCC3CCCO3)cc2)cc1 (centres undefined)	209%	13%	190%	-10%
CCN(CC)C(=O)c1sc2nc(-c3cccs3)cc(-c3cccs3)c2c1N	?	39%	4.1µM*	-2%
CC1CCN(c2nc(N(C)c3ccccc3)nc(N)c2[N+](=O)[O-])CC1	2%	?	?	-2%
Cc1ccc(-n2cc(CCCCCCCCC(=O)O)nn2)cc1	5.9µM*	0%	1%	-9%
COc1ccc(-c2nc(Cn3c(SCc4ccc(C)cc4)nc4ccncc43)c(C)o2)cc1OC	?	-5%	.	13%
CC(=O)Nc1ccc2c(c1)CC1(C(=O)N(C)C(=O)N(C)C1=O)C1CCCN21 (centres undefined)	20%	102%	.	-12%
COc1ccc(N2CCN(C(=O)CC3NC4CCCCC4NC3=O)CC2)cc1 (centres undefined)	12µM*	9%	2%	-1%
Cc1ccc(O)c(C(=O)c2cnc3onc(-c4ccc(F)cc4)c3c2)c1	2.3µM*	-9%	3.3µM*	-17%
CCc1ccc2nc(N(CCCN(C)C)C(=O)c3ccc(C(=O)c4ccccc4)cc3)sc2c1	15µM*	?	?	0%
